# The list is not random: actives were taken first. Their share in the collection is about 21%.
# HCV inhibitor: inhibitors of hepatitis C virus infection; Huh7.5.1 HCVcc-Cre infection, luciferase reporter, 44 h; Potency, µM (titrated, usually from 41.8 µM), for inactives: at the top dose activity change, negative = inhibition, hits mostly inhibitors; 340,000 tested, 3.4% active; further: potency means the concentration at half of the fitted maximal effect; on the % scale 0 is the no-effect control and ±100 the full control effect
#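 Infectious HCV cell culture screen: compound-treated cells (1,000/well, pre-plated 4 h) are infected with HCVcc-Cre at roughly 0.5 moi and grown 44 h. Infection is quantified by luciferase signal after 15 min substrate incubation at room temperature.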
# Shiga toxin inh: Shiga toxin inhibition | AID 2315 | inhibition, % at 38.7 µM | Vero cells, Shiga toxin protein synthesis inhibition reporter | 290,000 tested, 9.2% active; in the data active means inhibition mostly above about 28%, no sharp cut-off; inactive means mostly below about 43%; further: 0% is about no effect
# Pf growth 96h: inhibits malaria parasite growth, 96 h. P. falciparum luciferase reporter growth, 96 h. Potency, µM (doses to about 28.7 µM), for the others: top-dose activity change, negative = inhibition, usual class: inhibitors. 320,000 tested, 6.9% active. AID 504834; further: potency means the concentration at half of the fitted maximal effect; on the % scale 0 is the no-effect control and ±100 the full control effect
#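 Compounds incubated with erythrocytes infected by luciferase-expressing P. falciparum (2% hematocrit, 0.05% parasitemia final) for 96 hours, 37 C in 5% CO2. Growth inhibition scored as decreased luciferase luminescence.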
# Cycloheximide cs: counter-screen hit for Shiga toxin inhibitors, cycloheximide | cell reporter, cycloheximide protein synthesis inhibition counterscreen | AID 2314 | 300,000 tested, 12% active | max response, %; in the data active means max response mostly above about 13%, no sharp cut-off; inactive means mostly below about 14%; further: read at 38.3 µM for the half of the compounds with a filed dose; 0% is about no effect
# Pf growth 48h: P. falciparum growth inhibition at 48 hours (one generation) | P. falciparum luciferase growth in erythrocytes, 48 h | Potency, µM (doses to about 28.7 µM), inactives show at the highest dose activity change, negative = inhibition, hits mostly inhibitors | AID 504832 | 310,000 tested, 5.9% active; further: potency means the concentration at half of the fitted maximal effect; on the % scale 0 is the no-effect control and ±100 the full control effect
#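 A one-generation exposure of luciferase-tagged malaria parasites in RPMI 1640/Albumax erythrocyte culture, 37 C and 5% CO2. Inhibition is inferred from decreased luminescence after adding detection reagent.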
# AMA1-RON2 inh: disrupts binding of P. falciparum AMA1 to RON2; AlphaScreen AMA1-biotinylated RON2 peptide binding; Potency, µM (top dose mostly 58.2 µM), for the others: top-dose activity change, negative = inhibition, hits mostly inhibitors; 360,000 tested, 0.2% active; AID 720542;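 further: potency means the concentration at half of the fitted maximal effect; 0% = vehicle wells and -100% = peptide control; nearly all actives have a fitted effect of over 45% in size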
#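 AMA1 (3D7) with his tag at 25 nM final met compounds first, then biotinylated RON2 peptide at 25 nM; detection used donor plus acceptor beads, 10 µg/mL apiece, read by AlphaScreen after 30 min at room temperature.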
# * = called active by the depositor; i = inactive; ? = inconclusive; · = no result given; + = active, no number; ! = a repeat was not active; [ ] = remark or other dose. Unless noted, the call rests on the fitted dose curve; in most records, active means well fitted curve in the direction sought with a large enough effect; inconclusive means small, poorly fitted or top-dose-only effect, or another doubt; inactive means no such curve, though single readings can be large; an effect the other way counts as inactive or inconclusive.
SMILES,HCV inhibitor,Shiga toxin inh,Pf growth 96h,Cycloheximide cs,Pf growth 48h,AMA1-RON2 inh
O=C(Nc1ccc2c(c1)oc1ccccc12)c1ccc(Br)o1,17.8µM*,55.8,-26.5%,27.8,·,-4.2%
CN(C)CC/C=C1\c2ccc(F)cc2Sc2cc(F)c(Cl)cc21,12.6µM*,·,·,·,·,-21.3%
CCC(C)c1ccccc1N1CC(C(=O)NCCCn2nc(C)cc2C)CC1=O (configuration not stated),0.4%,·,1.6%,·,17.4%,-12.9%
COC(=O)c1ccc(S(=O)(=O)NNC(=O)COc2ccc(C)cc2)cc1,-3.9%,-7.7,5.22µM*,4.9,22.5%,49.1%
O=C(Nc1ccccc1F)c1cnccn1,23.3%,53.0*,?,17.5*,43.0%,7.3%
Clc1ccc(-c2cc3nc(NCc4cccc(Cl)c4)ccn3n2)cc1,·,·,·,·,·,9.1%
O=C(NCc1ccco1)c1cc2nc(-c3ccc4c(c3)OCO4)cc(C(F)(F)F)n2n1,?,-7.4,?,0.4,?,9.3%
COc1ccccc1C(=O)Nc1nc2ccccc2s1,?,·,?,-13.2,?,14.6%
C[C@@H](C(=O)Nc1ccc2ccccc2c1)[C@@H]1C[C@@]1(C)[C@@H](NC(=O)c1cnccn1)c1ccccc1,6.3%,6.9,?,1.0,?,-1.1%
COc1ccc(-c2noc(CN(C)C3CCOCC3)n2)cc1,5.4%,29.6,?,13.2,-5.6%,5.2%
O=C(COc1ccc2oc(-c3ccccc3)cc(=O)c2c1)Nc1ccccc1,-14.0%,-4.1,3.7µM*,-2.2,13.2%,1.0%
CCOC(=O)[C@]12CCC=C1N(Cc1cccc3ccccc13)C(=O)[C@H](CC(=O)NCCCOC)C2,·,·,·,·,·,4.6%
COc1cc(C2Nc3ccccc3C(=O)N2c2ccc3c(c2)OCCO3)ccc1OCC(C)C (configuration not stated),?,61.2*,·,31.2*,-21.7%,0.0%
N=c1n(CC(=O)c2ccc([N+](=O)[O-])cc2)c2ccccc2n1Cc1ccccc1Cl,-2.3%,1.6,?,-4.7,?,-10.8%
O=C(N/C(=C/c1cn(-c2ccccc2)nc1-c1ccccc1)C(=O)N1CCOCC1)c1ccc(Cl)cc1Cl,23.4%,-1.7,?,-0.8,6.57µM*,?
CCOc1ccc(CCNC(=O)c2ccc3c(=O)[nH]c4c(C(=O)NC(C)C)sc(=S)n4c3c2)cc1,6.2%,0.8,3.29µM*,7.8,?,11.7%
COC(=O)c1ccc(CSc2ncnc3c2sc2nc(N4CCOCC4)c4c(c23)CCCC4)o1,-19.9%,·,·,·,·,-3.5%
Cc1cnc(NC(=O)CCCNC(=O)c2ccc(Cl)cc2)s1,11.4%,·,284.2%,·,289.8%,-9.3%
Cc1c(/C=N/n2cnnc2)c2ccccc2n1C,-7.5%,-6.8,·,-2.8,15.7%,1.4%
COC(=O)/C(C#N)=C/c1c(N2CCN(c3ccccc3)CC2)nc2ccccn2c1=O,-0.8%,23.2,?,20.5,?,-28.0%
CCOC(=O)c1oc2c(CN3CCCCC3C)c(O)ccc2c(=O)c1-c1ccc(OC)c(OC)c1 (configuration not stated),-6.5%,-5.6,?,-3.7,?,15.9%
O=S(=O)(Nc1ccc(Cl)c(Cl)c1)N1CCOCC1,23.5%,12.9,4.65µM*,-0.5,7.2%,12.7%
CCOC(=O)/C(=C\C=C\c1ccccc1)NC(=O)c1ccccc1,?,8.5,-7.8%,5.8,21.5%,23.6%
COc1ccc(C(=O)N/C(=C\c2ccc3c(c2)OCO3)C(=O)N2CCOCC2)cc1,-8.2%,7.3,24.5%,-3.8,-13.3%,-1.7%
COc1ccc(C2/C(=C(/O)c3ccc(C)cc3)C(=O)C(=O)N2c2ccccn2)cc1 (configuration not stated),4.6%,16.7,9.2%,-3.5,32.2%,21.9%
SMILES,HCV inhibitor,Shiga toxin inh,Pf growth 96h,Cycloheximide cs,Pf growth 48h,AMA1-RON2 inh
COc1ccc2c(c1)C1(C)CC(C)(C)N2C(=O)N1c1ccccc1 (configuration not stated),-16.6%,-17.4,10.4µM*,-0.9,?,-8.1%
Cc1cccc(CN2C(=O)/C(=C\c3ccc(C(=O)NCCN4CCOCC4)cc3)Sc3ccccc32)c1,?,20.0,?,-2.5,?,-11.9%
O=C(c1cc(-c2ccncc2)nc2ccc(Br)cc12)N1CCN(Cc2ccc3c(c2)OCO3)CC1,-18.0%,-1.9,4.6%,-1.5,10.4µM*,-1.1%
O=C(Nc1nnc(S(=O)(=O)N2CCOCC2)s1)c1ccccc1Cl,17.4%,-1.1,15.5%,-2.7,-13.6%,-2.7%
COc1ccccc1Nc1ccc(C(=O)NC2CCCCC2)cn1,?,31.1*,?,19.2*,-16.8%,0.4%
CN(c1ccc(OCC(=O)N2CCN(C/C=C/c3ccccc3)CC2)cc1)S(=O)(=O)c1cccs1,11.2µM*,12.4,?,-2.7,9.28µM*,-16.0%
COC(CNc1nc(SC)nc2sc3c(c12)CCN(C)C3)OC,-20.3%,-6.4,5.22µM*,-3.0,?,-14.6%
COc1cc(NC(=O)CN2C(=O)NC(C)(CCC(C)C)C2=O)cc(OC)c1 (configuration not stated),-25.4%,-13.2,?,-2.5,-15.8%,-18.6%
Cc1ccccc1OCc1nnc(SCC(=O)NC2CCCCC2)o1,10.9%,-7.0,-7.4%,-3.5,5.4%,3.4%
Cc1cccc(COc2ccccc2C(=O)NC2CCC(O)CC2)c1 (configuration not stated),7.2%,·,-28.4%,·,?,-1.5%
O=C(Nc1ccccc1)c1ccc(Br)o1,-12.0%,+!,72.5%,43.7*,100.8%,-0.3%
c1ccc2c(c1)cnc1ccccc12,-5.5%,29.4,?,24.1*,49.0%,1.7%
COCCCn1c(=O)c2sccc2n2c(CCCC(=O)N(C)Cc3ccco3)nnc12,12.3%,-8.8,?,-1.2,-14.9%,-4.4%
CC(=O)OCCCNc1cc(SCc2ccco2)c2nonc2c1[N+](=O)[O-],0.4%,-5.8,2.33µM*,-2.0,1.7%,-11.0%
CCN(CC)CCOc1ccc(Br)cc1,?,14.8,2.62µM*,-1.7,3.6%,-8.6%
COCCCNC(=O)c1sc2ncnc(N3CCc4ccccc4C3)c2c1C,?,8.7,6.57µM*,11.6*,?,9.2%
CCN1CCN(C(c2ccccc2)c2nnnn2Cc2ccc(OC)cc2)CC1 (configuration not stated),-27.2%,-12.7,5.22µM*,-7.9,0.9%,-0.3%
Cc1cc(NC(=O)CSc2ccc(-c3ccc(F)cc3)nn2)no1,16.4%,14.7,?,-2.2,7.6%,-0.6%
Cc1cccc(-n2c(C)nc3c(cnn3-c3ccc(F)cc3)c2=O)c1,6.31µM*,31.3,9.28µM*,38.8*,?,15.8%
COC(=O)[C@@H](Cc1c[nH]c2ccccc12)NC(=O)CNC(=O)c1ccccc1OC,-11.0%,-2.2,6.6%,-10.1,15.6%,-0.8%
CN=c1scc(-c2ccc([N+](=O)[O-])cc2)n1/N=C/c1ccco1,11.6%,90.9*,i,27.1*,338.5%,-10.6%

# Screens: PubChem BioAssay, National Center for Advancing Translational Sciences (NCATS)
